# Shown are actives, neighbours in structure and some others; about 1.6% of the full set was active somewhere.
# KCNQ2 pot – KCNQ2 (rat) channel potentiation; O88943; CHO-K1 KCNQ2, FluxOR thallium flux fluorescence; active compounds read high; B-score at 10 µM; 310,000 compounds, 0.54% hits;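 active = fluorescence ratio B-score at least 3 SD of library B-scores, with initial fluorescence B-score within 3 of them, cut at about 5.3 in these data; same plate scores as AID 2156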;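 note: B-score of peak minus minimum over baseline fluorescence ratio after K+ and Tl+ stimulus; positive B-score means potentiation of KCNQ2 with more thallium influx and brighter signal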
# KCNQ2 inh – KCNQ2 (rat) channel inhibition; O88943; CHO-K1 KCNQ2, FluxOR thallium flux, 20 min; active compounds read low; B-score at 10 µM; 310,000 compounds, 1.1% hits;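 active = fluorescence ratio B-score at most minus 3 library SDs, with starting brightness B-score within 2 library SDs, cut at about -5.5 in these data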
# Kir21 conf inh – confirmation of mouse Kir2.1 potassium channel inhibitors | shares compounds with KCNQ2 pot | Kir2.1-expressing cells, FluxOR thallium flux fluorescence; active compounds read low | Tl flux remaining, % of negative control (active compounds read low), % at 10 µM | 2,300 compounds, 41% hits;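 active = Primary-screen hit whose thallium flux fell at least 3 control SD below untreated wells in both duplicates, with normal baseline fluorescence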;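 note: 0% = blank wells without stimulus and 100% = stimulated no-compound controls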
# HEK293 Tl flux – counter-screen for Kir2.1 inhibitors: effect in parental HEK293 cells; shares compounds with KCNQ2 pot; 2,300 compounds, 19% hits; FluxOR signal as % of negative control (100 = no effect), % at 10 µM; FluxOR thallium flux fluorescence; 0% = unstimulated blank wells;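 active = dye signal at least 3 control SD above or below untreated wells in both duplicates, raw fluorescence within 3, either direction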;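 note: percent is based on the flux ratio of peak minus minimum fluorescence over baseline F0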
# CHO-K1 ctr – alters thallium flux in parental CHO-K1 cells, KCNQ2 counter-screen. shares compounds with KCNQ2 pot. FluxOR thallium flux fluorescence; zero = vehicle mean+3SD, 100% = vehicle-minus-blank window. activity increase over 3SD of controls, % at 10 µM. 1,200 compounds, 43% hits;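 active = signal rise of at least 3 SD above the untreated control mean, in both duplicate wells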;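 note: counter screen of KCNQ2 potentiator hits so any rise reflects channel-independent effects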
# KCNQ1 sel pot – human KCNQ1 counter-target activity of KCNQ2 potentiators; shares compounds with KCNQ2 pot; 1,200 compounds, 28% hits; activation over 3SD threshold, % at 10 µM; CHO KCNQ1 stable, FluxOR thallium flux fluorescence; beyond 3SD, as % of vehicle-control signal;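 active = fluorescence ratio rise of at least 3 SD of vehicle wells above their mean, in both replicate wells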;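 note: 0% = vehicle mean plus 3 SD and 100% = vehicle minus unstimulated blank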
# KCNQ2 pot conf – confirmation of rat KCNQ2 potassium channel potentiators; shares compounds with KCNQ2 pot; CHO-KCNQ2 cells, FluxOR thallium flux fluorescence; potentiation, less the hit threshold, % at 10 µM; 1,200 compounds, 68% hits;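 active = fluorescence ratio rising 3 SD or more over the vehicle control mean in both replicates, plus primary screen hit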;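 note: peak minus minimum thallium fluorescence divided by baseline after K/Tl stimulus; 0% = vehicle mean plus 3 SD and 100% = vehicle minus unstimulated blank difference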
# Kir2-1 sel – mouse Kir2.1 off-target activity of KCNQ2 potentiators; 1,200 compounds, 2% hits; activity over 3SD threshold, % at 10 µM; HEK293 Kir2.1, FluxOR thallium flux fluorescence; AID 2345; shares compounds with KCNQ2 pot;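 active = fluorescence ratio rise of at least 3 SD above the vehicle-control mean, seen in both replicates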;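 note: 0% = vehicle mean plus 3 SD and 100% = vehicle minus no-stimulus blank window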
# KCNQ2 W236L pot – KCNQ2 potentiators acting on retigabine-insensitive rat KCNQ2 W236L mutant; shares compounds with KCNQ2 pot; CHO KCNQ2-W236L, automated patch clamp current; 940 compounds, 10% hits; current increase over 3SD of negative controls (%), active compounds read high, % at 25 µM;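 active = current increase at least 3 SD of the untreated controls above them in both duplicate recordings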
# Target sequence (O88943 whole entry W236L, looked up): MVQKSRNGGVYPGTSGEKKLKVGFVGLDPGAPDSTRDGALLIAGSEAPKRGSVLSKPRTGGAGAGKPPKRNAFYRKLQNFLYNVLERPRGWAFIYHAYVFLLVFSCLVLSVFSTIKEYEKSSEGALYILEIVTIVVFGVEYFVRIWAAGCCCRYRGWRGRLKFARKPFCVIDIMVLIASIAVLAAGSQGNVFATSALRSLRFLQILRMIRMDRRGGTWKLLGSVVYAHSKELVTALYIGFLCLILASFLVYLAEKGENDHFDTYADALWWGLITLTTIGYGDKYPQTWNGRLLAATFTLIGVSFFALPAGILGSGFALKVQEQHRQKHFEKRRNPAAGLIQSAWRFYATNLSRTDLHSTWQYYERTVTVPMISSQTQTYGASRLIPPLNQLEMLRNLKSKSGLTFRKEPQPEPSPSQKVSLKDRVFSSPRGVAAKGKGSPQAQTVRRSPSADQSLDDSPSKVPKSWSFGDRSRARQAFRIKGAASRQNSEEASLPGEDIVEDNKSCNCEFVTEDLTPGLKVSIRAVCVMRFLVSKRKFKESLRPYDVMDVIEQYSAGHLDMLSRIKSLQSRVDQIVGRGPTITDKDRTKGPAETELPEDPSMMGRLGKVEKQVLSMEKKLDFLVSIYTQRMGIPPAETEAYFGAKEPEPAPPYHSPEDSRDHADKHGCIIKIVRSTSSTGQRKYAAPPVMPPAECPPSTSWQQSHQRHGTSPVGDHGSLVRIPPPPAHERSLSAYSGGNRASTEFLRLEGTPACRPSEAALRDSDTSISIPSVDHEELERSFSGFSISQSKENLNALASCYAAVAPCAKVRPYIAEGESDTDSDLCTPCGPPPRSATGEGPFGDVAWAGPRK
# * = called active by the depositor; i = inactive; x = no result given.
SMILES,KCNQ2 pot,KCNQ2 inh,Kir21 conf inh,HEK293 Tl flux,others
CC1(CCBr)C(=O)N(c2ccccc2)c2ccccc21 (centres undefined),x,i,x,x,
COc1ccc(C(=O)NC(=S)N2CCNC(=O)C2)cc1Br,1.3,i,x,x,
Cc1ccc(SCc2c(-c3ccccc3)nn(C)c2Cl)cc1,x,i,x,x,
Cc1ccc(C(=O)C(C)OC(=O)CCN2C(=O)C3C4C=CC(C5CC45)C3C2=O)cc1 (centres undefined),0.09,i,x,x,
CC(=O)c1ccc(NC(=O)COC(=O)c2ccccc2Nc2ccccc2)cc1,x,i,x,x,
COc1ccc(Nc2ccc(Cl)nn2)cc1,0.66,i,x,x,
Cc1ccc(S(=O)(=O)N(C)C)cc1NC(=O)COC(=O)Cc1cccs1,x,i,x,x,
COc1ccccc1N1CCN(C(=O)C(C)N(c2ccc(C)cc2)S(C)(=O)=O)CC1 (centres undefined),x,i,x,x,
Cc1[nH]n(-c2ccccc2)c(=O)c1N=Nc1nccs1,15*,i,i,550%*,CHO-K1 ctr=-6;KCNQ1 sel pot=16*;KCNQ2 pot conf=91*;Kir2-1 sel=18*;KCNQ2 W236L pot=i
CN(C)c1ccc(Nc2nc(N)c3ccccc3n2)cc1,1.5,i,32%*,i,
CN(C)CCOC(=O)c1ccc(COc2ccccc2Br)o1,1.3,i,x,x,
CCN1CCc2nc3ccccc3c(C(=O)Nc3ccc(NC(C)=O)cc3)c2C1,0.89,i,x,x,
Cn1c(-c2ccc3c(c2)OCO3)cnc1NCc1ccccc1,x,i,30%*,i,
O=C(Cn1nnc(-c2ccc([N+](=O)[O-])cc2)n1)NNC(=O)c1ccccc1,0.32,i,x,x,
Cn1c(CNc2nc3ccccc3n2CCN2CCCCC2)nc2ccccc21,x,i,x,x,
CCN(CC(=O)NCc1ccc(Cl)cc1)C(=O)CSc1ccc(F)cc1,x,i,x,x,
OCCN1CCN(CCCN2c3ccccc3Sc3ccc(Cl)cc32)CC1,x,i,x,x,
O=C(/C=C/c1ccc(-c2ccccc2[N+](=O)[O-])o1)c1ccc(F)cc1,x,i,x,x,
COC(=O)c1c(NC(NC(C)=O)C(Cl)(Cl)Cl)sc2c1CCCC2 (centres undefined),x,i,x,x,
O=C(NCCCCO)c1ccc2c3c(cccc13)CC2,x,i,x,x,
COC(=O)c1cc(=O)n(Cc2cccs2)c(=Nc2ccccc2)s1,x,i,x,x,
O=[N+]([O-])c1ccccc1OCCCOc1cccc2cccnc12,x,i,x,x,
O=C(c1ccccc1)N1CCc2ccccc21,x,i,x,x,
Cc1cc(=O)[nH]c(SCC(=O)N2CCN(C(c3ccccc3)c3ccccc3)CC2)n1,10*,i,i,i,CHO-K1 ctr=-2;KCNQ1 sel pot=9.2*;KCNQ2 pot conf=5.0*;Kir2-1 sel=-26;KCNQ2 W236L pot=i
CCCCn1nnc(NC(=O)CC23CC4CC(CC(C4)C2)C3)n1,20*,i,i,i,CHO-K1 ctr=10*;KCNQ1 sel pot=-24;KCNQ2 pot conf=59*;Kir2-1 sel=-34;KCNQ2 W236L pot=i
SMILES,KCNQ2 pot,KCNQ2 inh,Kir21 conf inh,HEK293 Tl flux,others
O=C(C1COc2ccccc2O1)N1CCN(c2ccccc2F)CC1 (centres undefined),x,i,x,x,
CCCCn1c(N)c(N(CC(C)C)C(=O)c2cc(-c3ccncc3)nc3ccccc23)c(=O)[nH]c1=O,x,i,x,x,
OCCCn1c(C2CCCN2c2nc(-c3ccc(F)cc3)cs2)nc2cc(Cl)c(N3CCCCC3)cc21 (centres undefined),10*,i,i,i,CHO-K1 ctr=-13;KCNQ1 sel pot=-8;KCNQ2 pot conf=55*;Kir2-1 sel=-25;KCNQ2 W236L pot=i
Cc1cccc(NS(=O)(=O)c2c(C)[nH]c(C)c2C(=O)N2CCCC2)c1,0.08,i,x,x,
COc1cc(OC)cc(C(=O)NCCCCNC(=O)c2cc(OC)cc(OC)c2)c1,0.22,i,x,x,
COC(=O)c1c(NS(=O)(=O)c2ccc3ccccc3c2)sc2c1CCCC2,6.4*,i,i,i,CHO-K1 ctr=-4;KCNQ1 sel pot=-11;KCNQ2 pot conf=-17;Kir2-1 sel=-36
COc1cc(CCCN2C(=S)NC[C@@H]2CC2CCCCC2)cc(OC)c1OC,0.76,i,x,x,
C=CCOc1c(Cl)cc(C(=S)N2CCCC2)cc1OCC,x,i,x,x,
CCn1c(SC(C)C(=O)O)nc2sc3c(c2c1=O)CCC3 (centres undefined),8.7*,i,i,205%*,CHO-K1 ctr=5.3*;KCNQ1 sel pot=-18;KCNQ2 pot conf=0.7*;Kir2-1 sel=-34;KCNQ2 W236L pot=i
Cc1cc(OCCOCCNCc2ccccc2)ccc1C(C)C,2.2,i,22%*,i,
Cc1ccc(F)cc1NC(=O)CSCc1nc2sc(C)c(C)c2c(=O)[nH]1,x,i,x,x,
CC1=CCC2C(=O)N(c3ccc(OC(=O)c4ccco4)cc3)C(=O)C2C1 (centres undefined),x,i,64%*,128%*,
COc1c(C)cc(C(=O)C2CCCN(Cc3ccc(Oc4ncccn4)cc3)C2)cc1C (centres undefined),x,i,x,x,
Cc1ccc(C(=O)N2CCC3(CC2)Oc2ccc(Cl)cc2C(=O)C32CC(c3cccnc3)=NO2)s1 (centres undefined),x,i,x,x,
O=C(Cn1cnc([N+](=O)[O-])c1)Nc1ccccc1C(F)(F)F,0.43,i,x,x,
CCn1cc(/C=N/NC(=O)c2ccc3c(c2)OCO3)c(C)n1,6.3*,i,i,i,CHO-K1 ctr=-12;KCNQ1 sel pot=-25;KCNQ2 pot conf=-20;Kir2-1 sel=-39
COc1ccc(S(=O)(=O)NCC(=O)NCc2cc(=O)n(C)c(=O)n2C)cc1C,x,i,x,x,
CCN(CC)C(=O)COc1c(-c2ccco2)oc2ccccc2c1=O,0.61,i,x,x,
CCOc1ccccc1N1CC(C(=O)Nc2cc(S(C)(=O)=O)ccc2Cl)CC1=O (centres undefined),1.8,i,x,x,
Cc1cc(CNC(=O)c2ccc3oc(C(C)C)nc3c2)nn1C,1.9,i,x,x,
CCCN1CCN(CCCNC(=O)c2ccc(CS(=O)c3ccc(OC)cc3)o2)CC1 (centres undefined),0.33,i,x,x,
COc1ccc(CNCCC(c2ccc(OC(C)C)cc2)c2ccccc2OC)cc1OC (centres undefined),x,i,x,x,
Cc1ccc(OCCNCc2ccccc2)c(C)c1,x,i,x,x,
N#CC(c1ccc(O)cc1)c1ncc(C(F)(F)F)cc1Cl (centres undefined),2.2,i,48%*,i,
COc1ccc(NC(=S)NC(=O)c2csnn2)cc1,11*,i,i,242%*,CHO-K1 ctr=21*;KCNQ1 sel pot=-10;KCNQ2 pot conf=30*;Kir2-1 sel=-19;KCNQ2 W236L pot=i
SMILES,KCNQ2 pot,KCNQ2 inh,Kir21 conf inh,HEK293 Tl flux,others
COc1ccc(CCNC(=O)c2nn(C)c3c2CS(=O)(=O)c2ccccc2-3)c(OC)c1,x,i,x,x,
Cc1cc(SCC(=O)c2cccs2)n2nc(C)c(-c3ccc(Cl)cc3)c2n1,2.4,i,x,x,
O=C(O)c1ccccc1NS(=O)(=O)c1cccc(C(F)(F)F)c1,x,i,x,x,
COc1ccc(N2CCN(C(=O)c3oc4ccccc4c3NC(=O)Cc3ccc(OC)c(OC)c3)CC2)cc1,x,i,x,x,
CCCCc1ccc(-c2ccc(Br)cc2O)nc1,6*,i,i,i,CHO-K1 ctr=-11;KCNQ1 sel pot=59*;KCNQ2 pot conf=-9;Kir2-1 sel=-30
COC(=O)C1CN(C(=O)COc2cc(C)cc(C)c2)c2ccccc2O1 (centres undefined),x,i,x,x,

# Bioassay records as filed in PubChem.
